# Results published in ChEMBL document CHEMBL3988442, “University of Dundee, Small-Polar-MMV Screening Library” (2021).
# The whole screen tested about 66,000 compounds, of which about 960 (1.5%) showed an effect of 50% or more. What follows is part of a selection rich in strong results, with near analogues and random picks from the rest.
# System: Trypanosoma brucei
# Assay: Trypanosoma brucei 72 hour study
# Type: functional, organism-based
# Design: scale not given: in the data most compounds retested in dose-response had high values
smiles,measurement,setting,value
Cc1nc(C)c(C(=O)Nc2cc(N3CCC(C)CC3)ncn2)s1,Percent Effect,"30.3 µM, […]",-16.43%
CC1CCN(c2cc(NC(=O)C3CC3)ncn2)CC1,Percent Effect,"30.3 µM, […]",71.79%
Cc1ccccc1NC(=O)Nc1cc(N2CCCC2)ncn1,Percent Effect,"30.3 µM, […]",-35.39%
COc1ccc(-c2csc3c2c(N)nc(=O)n3CCCN(C)C)cc1,Percent Effect,"30 µM, 30.03 µM",-33.83%
CCOC(=O)C1CCN(Cc2csc(C(C)(C)C)n2)CC1,Percent Effect,"30 µM, 30.03 µM",96.9%
CN(C)C(=O)C1CCN(Cc2csc(C(C)(C)C)n2)CC1,Percent Effect,10 µM,-5.321%
CCCNC(=O)C1CCN(Cc2csc(C(C)(C)C)n2)CC1,Percent Effect,"30 µM, 30.03 µM",-44.58%
CCNc1ccnc(CN2CCCC2C(=O)Nc2nccs2)c1 (stereo unspecified),Percent Effect,"30.3 µM, […]",28.37%
CC(=O)Nc1cccc(CN2CCCC2C(=O)Nc2nccs2)c1 (stereo unspecified),Percent Effect,"30.3 µM, […]",-3.044%
O=C(Nc1nccs1)C1CCCN1Cc1ccccn1 (stereo unspecified),Percent Effect,"30.3 µM, […]",98.2%
O=C(NC[C@]12COC[C@H]1CN(Cc1cccs1)C2)c1ccsc1.O=C(O)C(F)(F)F,Percent Effect,"30 µM, 30.03 µM",48.3%
O=C(O)C(F)(F)F.c1csc(CN2CCn3c(Cn4cncn4)cnc3C2)c1,Percent Effect,"30.3 µM, […]",-144.4%
CC1=N[C@@]2(CC[C@@H]3CN(CC4CC4)C[C@@H]32)C(=O)N1CC1CC1.O=C(O)C(F)(F)F,Percent Effect,"30.3 µM, […]",-38.25%
Cc1cnn(CCNCc2nnc(-c3occc3C)o2)c1,Percent Effect,10 µM,-38.66%
Cc1ccc(CN2CCC3(C2)C(=O)N(CC(N)=O)c2ccccc23)s1 (stereo unspecified),Percent Effect,"30 µM, 30.03 µM",-6.982%
O=C(O)C(F)(F)F.c1cnc(N2CC3(CCN(CC4CCOC4)CC3)c3ccccc32)nc1 (stereo unspecified),Percent Effect,"30 µM, 30.03 µM",-50.98%
O=C(O)C(F)(F)F.O=C(O)C(F)(F)F.OCCN1CC2(CCN(CC3CC3)CC2)c2ccccc21,Percent Effect,"30 µM, 30.03 µM",101.2%
CC(C)N1CCC2(CCCN(c3nccc(C(F)(F)F)n3)C2)CC1.O=C(O)C(F)(F)F,Percent Effect,"30.3 µM, […]",63.32%
Cc1ccc(CN2CCC3(C2)C(=O)N(CC2CC2)c2ccccc23)s1.O=C(O)C(F)(F)F (stereo unspecified),Percent Effect,"30.3 µM, […]",92.57%
O=C(O)C(F)(F)F.O=C(O)C(F)(F)F.c1cnc(N2CCC3(CCN(CC4CCOC4)CC3)CC2)nc1 (stereo unspecified),Percent Effect,"30 µM, 30.03 µM",-26.62%
O=C(O)C(F)(F)F.O=C(O)C(F)(F)F.c1cnc(N2CCCC3(CCN(c4ncccn4)C3)C2)nc1 (stereo unspecified),Percent Effect,"30 µM, 30.03 µM",-31.26%
O=C(O)C(F)(F)F.c1cnc(N2CCCC3(CCN(CC4CCOC4)CC3)C2)nc1 (stereo unspecified),Percent Effect,"30 µM, 30.03 µM",56.13%
CN1CCC2(CCCN(c3nccc(C(F)(F)F)n3)C2)CC1.O=C(O)C(F)(F)F,Percent Effect,"30.3 µM, […]",3.781%
O=C(O)C(F)(F)F.c1cnc(N2CCC3(CCN(CC4CCOC4)CC3)C2)nc1 (stereo unspecified),Percent Effect,"30 µM, 30.03 µM",-13.94%
CC(C)CN1C(=O)C2(CCN(CC3CCOCC3)C2)c2ccccc21.O=C(O)C(F)(F)F (stereo unspecified),Percent Effect,"30.3 µM, […]",-1.145%
O=C(O)C(F)(F)F.O=C1CC2(CCN(CC3CCOC3)CC2)c2ccccc2N1CC1CC1 (stereo unspecified),Percent Effect,"30.3 µM, […]",-4.569%
CCc1ccc(S(=O)(=O)N2Cc3c(CN(C)C)nn(C)c3C2)cc1.O=C(O)C(F)(F)F,Percent Effect,"30.3 µM, […]",-1.293%
Cc1ccccc1SC1CCN(C(=O)C2CNC(=O)N2)CC1 (stereo unspecified),Percent Effect,"30.3 µM, […]",-1.493%
Cl.OC1CCN(c2cncc(CCC3CCCN3)n2)CC1 (stereo unspecified),Percent Effect,"30.3 µM, […]",-6.285%
CC(=O)NCC(=O)N1CCCC(C(=O)c2ccc(C(C)(C)C)cc2)C1 (stereo unspecified),Percent Effect,"30.3 µM, […]",-72.68%
Nc1ncc2c(n1)CN(C1CCCC1)C2=O,Percent Effect,"30 µM, 30.03 µM",49.38%
COc1cc(N2CCO[C@H]3[C@@H](Oc4cccnc4)CC[C@@H]32)ncn1.O=C(O)C(F)(F)F.O=C(O)C(F)(F)F,Percent Effect,"30 µM, 30.03 µM",-15.67%
CC1(C)CC(N(Cc2cccnc2)Cc2cccc(F)c2)CC(C)(C)N1.O=C(O)CC(O)(CC(=O)O)C(=O)O,Percent Effect,"30.3 µM, […]",92.81%
Cc1ccc(CN(CCCn2ccnc2)Cc2cnc(N(C)C)nc2)s1.O=C(O)CC(O)(CC(=O)O)C(=O)O,Percent Effect,"30.3 µM, […]",-19.58%
Cc1cc(NCCN)nc2ccccc12.O=[N+]([O-])O,Percent Effect,"30.3 µM, […]",-46.24%
CN(C)C[C@@H]1C[C@@H]2CN(C(=O)c3ccoc3)CC[C@@H]2N1CC1CC1.O=C(O)C(F)(F)F,Percent Effect,"30.3 µM, […]",-22.29%
C1CCCN(C2CCCN(Cc3noc(C4CC4)n3)C2)CC1 (stereo unspecified),Percent Effect,"30.3 µM, […]",49.07%
NC(=O)c1c[nH]nc1NC(=O)c1cccc(Cl)c1,Percent Effect,"30.3 µM, […]",-12.02%
O=C(Cc1ccc2c(c1)CCCC2)Nc1cccnc1N1CCSCC1,Percent Effect,"30 µM, 30.03 µM",7.169%
O=C(C1CCCC1)N1CCC(c2ccnc(Nc3cnccn3)n2)C1 (stereo unspecified),Percent Effect,"30.3 µM, […]",9.82%
Cc1cc(-c2cnc(NCc3ccccn3)nc2C(C)C)on1,Percent Effect,"30.3 µM, […]",94.64%
COc1cc([C@@H]2N[C@H](c3nccs3)Cc3ccsc32)cc(OC)c1OC,Percent Effect,"30.3 µM, […]",-6.656%
Cl.OC1(c2ccc(F)cc2)CCN(Cc2ccccc2N2CCCC2)CC1,Percent Effect,"30.3 µM, […]",-34.29%
O=C(c1ccncc1)N1CCC(Oc2cccc(C(F)(F)F)c2)CC1,Percent Effect,"30.3 µM, […]",37.18%
CCS(=O)(=O)N1Cc2ccccc2CC1C(=O)OCc1c(C)noc1C (stereo unspecified),Percent Effect,"30 µM, 30.03 µM",-54.09%
O=C(Nc1ccc(-c2cnc(NCCO)nc2)cc1)[C@@H]1CCCCN1,Percent Effect,"30.3 µM, […]",53.19%
COc1cccc(-c2noc(C3CCN(Cc4cn(C)nc4C)C3)n2)c1 (stereo unspecified),Percent Effect,"30 µM, 30.03 µM",63.09%
CCN(CC)C1COc2c(cc(Br)c(C)c2C)C1=O (stereo unspecified),Percent Effect,"30.3 µM, […]",-8.815%
CN(CCc1ccccn1)C(=O)c1cccs1.Cl,Percent Effect,"30 µM, 30.03 µM",-41.89%
Cl.Cn1cc(CN(Cc2ccccc2)Cc2ccccn2)cn1,Percent Effect,"30.3 µM, […]",-17.42%
CC(C)Nc1cc(-c2c[nH]nc2C2CCN(C(=O)C3CC3)C2)ccn1 (stereo unspecified),Percent Effect,"30.3 µM, […]",99.82%
